Assay results published in PubChem BioAssay (EPA / NIEHS).
Active and inactive are the calls of the source. Rule for the calls: active = hit-call score of the fitted dose curve at least 0.9, where 1 is the maximum; inactive = score below 0.9.

test: ATG_TA_CIS: Attagene CIS-FACTORIAL HepG2 Assay for human TA Basal Promoter (AID 2282964); conditions: HepG2 Attagene CIS-factorial TA basal promoter reporter; actives raise or lower the signal
Description: ATG_CIS is a cell-based, multiplexed-readout assay that uses HepG2, a human liver cell line, with measurements taken at 24 hours after chemical dosing in a 24-well plate.ATG_TA_CIS is one of 52 assay component(s) measured or calculated from the ATG_CIS assay. It is designed to make measurements of mRNA induction, a form of inducible reporter, as detected with fluorescence intensity signals by Reverse transcription polymerase chain reaction (RT-PCR) and Capillary electrophoresis technology.Data from the assay component ATG_TA_CIS was analyzed into 1 assay endpoint. This assay endpoint, ATG_TA_CIS, was analyzed with bidirectional fitting relative to DMSO as the negative control and baseline of activity. Using a type of inducible reporter, measures of mRNA for gain or loss-of-signal activity can be used to understand the background control at the transcription factor-level as they relate to the gene . Furthermore, this assay endpoint can be referred to as a secondary readout, because this assay has produced multiple assay endpoints where this one serves a background control function. To generalize the intended target to other relatable targets, this assay endpoint is annotated to the background measurement intended target family, where the subfamily is internal marker.
Human liver HepG2 cells are transiently transfected with multiple reporter transcription units (MRTUs) in 6-well plates using FuGene 6 reagent (Roche; 3 ml FuGene/1 mg DNA). The MRTU constructs are regulated by a cis-regulating element (promoter). […] A major difference between the CIS and TRANS system is that in CIS activities of endogenous TFs are measured, whereas the TRANS assay evaluates changes in activities of exogenous, chimeric NR-Gal4 proteins. […] At the end of 24 hour incubation, total RNA was isolated using TriZol reagent (Invitrogen). The isolated RNA is then reverse-transcribed using oligo(dT) primer and Mo-MLV reverse transcriptase (Invitrogen) with DNAse I (Ambion) treatment for 30 min. The one-tenth of the produced cDNA was amplified by PCR using Taq DNA polymerase (Invitrogen) and two reporter sequence-specific primers. The PCR products were fluorescently labeled by primer extension with 6-arboxyfluorescein (6-FAM) 5'-labeled reporter sequence-specific primer (2 min at 95 C, 20 s at 68 C and 10 min at 72 C) and these products were digested with 5U of HpaI (New England Biolabs) for 2h at 37 C. The fragments were purified using Qiaquick PCR columns (Qiagen), analyzed on an ABI 3130xL genetic analyzer (Applied Biosystems) with peak positions identified by using a set of X-rhodamine (ROX)-labeled MapMarker1000 molecular weight standards (BioVentures). The raw capillary electrophoresis data was processed using Attagraph software (Attagene).

Row | Structure (SMILES) | outcome | AC50
1 | CCOC(=O)CC(=O)OCC | inactive | –
2 | CCCc1c(OCCCCc2nn[nH]n2)ccc(C(C)=O)c1O | inactive | –
3 | CCCC[N+]1(C)CCCC1 | inactive | –
4 | CC1(C)S[C@@H]2[C@H](NC(=O)[C@H](N)c3ccccc3)C(=O)N2[C@H]1C(=O)O | inactive | –
5 | C=C(C)C(=O)OCC1CCCO1 (stereo not given) | inactive | –
6 | Cc1ccccc1S(N)(=O)=O | inactive | –
7 | CC[N+](CC)(CC(=O)Nc1c(C)cccc1C)Cc1ccccc1 (tested in a mixture with another compound) | inactive | –
8 | C=C1CC[C@H]2C[C@@H]1C2(C)C | inactive | –
9 | CCCCCCCCCC/C=C/C1CC(=O)OC1=O (stereo not given) | inactive | –
10 | COC(=O)c1ccccc1 | inactive | –
11 | CC/C=C\CC1=C(C)CCC1=O | inactive | –
12 | Cc1cc2nc3c(=O)[nH]c(=O)nc-3n(C[C@H](O)[C@H](O)[C@H](O)CO)c2cc1C | inactive | –
13 | Cc1ccccc1S(=O)(=O)O | inactive | –
14 | CN(C)N=Nc1ccccc1 | inactive | –
15 | N#CCN(CC#N)CCN(CC#N)CC#N | inactive | –
16 | CC(O)(P(=O)(O)O)P(=O)(O)O | inactive | –
17 | Sc1nc2ccccc2s1 | inactive | –
18 | CC[N+](CC)(CC(=O)Nc1c(C)cccc1C)Cc1ccccc1 | inactive | –
19 | O=C1NC(=O)[C@@H]2CC=CC[C@H]12 | inactive | –
20 | C=CCOC(=O)C(=C)C | inactive | –

Row | Structure (SMILES) | outcome | AC50
21 | CCCCCCC1CCCC(=O)O1 (stereo not given) | inactive | –
22 | NC(N)=Nc1nc(CSCCC(N)=NS(N)(=O)=O)cs1 | inactive | –
23 | CCCCCC1CCCC(=O)O1 (stereo not given) | inactive | –
24 | Brc1ccc(Oc2ccc(Br)cc2)cc1 | inactive | –
25 | c1ccc2c(c1)Oc1ccccc1S2 | inactive | –
26 | C/C=C(\C)C(=O)OCC/C=C\CC | inactive | –
27 | C=CC(C)(CCC=C(C)C)OC(=O)c1ccccc1 (stereo not given) | inactive | –
28 | CC(C)n1c(/C=C/[C@@H](O)C[C@@H](O)CC(=O)O)c(-c2ccc(F)cc2)c2ccccc21 | inactive | –
29 | C[C@H]1C[C@H]2[C@@H]3CCC4=CC(=O)C=C[C@]4(C)[C@@]3(F)[C@@H](O)C[C@]2(C)[C@@]1(O)C(=O)CO | – | 100 µM (active)
30 | COc1c2occc2cc2ccc(=O)oc12 | inactive | –
31 | COc1ccccc1OCC(O)CO (stereo not given) | inactive | –
32 | Cc1cc(C)c(S(=O)(=O)O)cc1N=Nc1cc(S(=O)(=O)O)c2ccccc2c1O | inactive | –
33 | O=[N+]([O-])c1ccc2nc[nH]c2c1 | inactive | –
34 | CC(=O)CCc1ccccc1 | inactive | –
35 | CCCCn1cc[n+](C)c1 | inactive | –
36 | CCC(C)=NO | inactive | –
37 | CCCC(=O)OC/C=C(\C)CCC=C(C)C | inactive | –
38 | CN(C)CCC(c1ccc(Cl)cc1)c1ccccn1 (stereo not given) | inactive | –
39 | CC/C=C\CCCCCO | inactive | –
40 | CC(C)=CCOC(=O)c1ccccc1 | inactive | –
